Source: PubChem
A selection: hits, their analogues and other compounds. The true share with any hit is near 3.3%.
LmPK inh – blocks Leishmania mexicana pyruvate kinase activity; Potency, µM (series often up to 57.5 µM), for inactives: top-dose activity change, negative = inhibition, actives largely listed as inhibitors; purified LmPK, Kinase-Glo ATP luminescence, 1 h; AID 1721; 290,000 tested, 0.37% active; Q27686
Target sequence (Q27686 whole entry, looked up): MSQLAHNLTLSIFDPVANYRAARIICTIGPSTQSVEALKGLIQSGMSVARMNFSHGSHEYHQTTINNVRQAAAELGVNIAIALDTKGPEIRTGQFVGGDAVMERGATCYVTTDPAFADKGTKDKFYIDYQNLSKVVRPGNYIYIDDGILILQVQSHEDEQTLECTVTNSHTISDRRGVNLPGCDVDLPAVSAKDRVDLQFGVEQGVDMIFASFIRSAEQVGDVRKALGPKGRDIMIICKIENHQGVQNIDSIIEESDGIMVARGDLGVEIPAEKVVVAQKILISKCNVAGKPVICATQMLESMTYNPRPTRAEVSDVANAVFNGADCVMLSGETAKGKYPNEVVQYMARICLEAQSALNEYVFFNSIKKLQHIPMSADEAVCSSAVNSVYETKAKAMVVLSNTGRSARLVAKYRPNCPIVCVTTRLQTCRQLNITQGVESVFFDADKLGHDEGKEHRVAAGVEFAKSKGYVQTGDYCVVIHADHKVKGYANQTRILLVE
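Pyruvate kinase activity monitored as ATP production (luciferase luminescence). Conditions: 0.1 nM enzyme, 0.5 mM PEP, 0.1 mM ADP, 1 h, RT; normalized against uninhibited and no-enzyme wells.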
TbPYK inhibitor – inhibitors of Trypanosoma brucei pyruvate kinase; Potency, µM (highest dose often 76.8 µM), inactives show at the highest dose activity, negative = inhibition, actives largely listed as inhibitors; 410,000 tested, 0.12% active; TbPYK enzyme, Kinase-Glo Plus ATP luminescence, 45 min; Q57TT1; note: nearly all actives have a fitted effect of over 50% in size
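Quantitative HTS: titrated library compounds versus trypanosomal pyruvate kinase in TEA buffer (pH 7.2) containing KCl, MgCl2, BSA and Tween-20. Reactions were initiated with ADP, 130 uM final. Kinase-Glo Plus luminescence was read after 45 min at RT.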
RE007 growth inh – less growth of the S. pombe RE007 Vpr strain; 360,000 tested, 0.21% active; Potency, µM (doses to about 92.2 µM), for inactives: top-dose activity change, negative = less growth, usual class: inhibitors; S. pombe RE007 Vpr strain, BacTiter-Glo ATP luminescence, 24 h; AID 651644; active = well fitted falling curve with a large enough effect; inconclusive = small, poorly fitted or top-dose-only effect; inactive = no such curve, though single readings can be large or run the other way; note: nearly all actives have a fitted effect of over 50% in size
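Fission yeast RE007 carrying one integrated HIV-1 vpr copy, seeded at OD 0.01 in PMG+AL medium with 23 nL pinned compound. Grown 24 h at 30 degrees; viability read by BacTiter-Glo luminescence after 5 min.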
Sm TGR inh – blocks Schistosoma mansoni thioredoxin glutathione reductase | Q962Y6 | purified TGR, DTNB reduction, TNB absorbance 405 nm | Potency, µM (titrated, usually from 114 µM), inactives show top-dose activity change, negative = inhibition, hits mostly inhibitors | 360,000 tested, 3% active; note: nearly all actives have a fitted effect of over 60% in size
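TGR 20 nM + NADPH 100 uM (dispensed conc.), cpd preinc 15 min RT; start with NADPH (500 uM addition) then DTNB (15 mM addition). Kinetic TNB absorbance, 405 nm filter. Four-parameter Hill fit across titration.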
FBPA Giardia inh – Giardia lamblia aldolase inhibition. A8B2U2. purified Giardia FBPA. Potency, µM (top dose mostly 59.6 µM), inactives show at the highest dose activity, negative = inhibition, usual class: inhibitors. 290,000 tested, 0.71% active; note: nearly all actives have a fitted effect of over 55% in size
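40 nM FBPA preincubated 10 min at RT with compound (up to 57.5 uM final), then substrate plus GAPDH/TPI/NAD/arsenate coupling and diaphorase/resazurin added. Fluorescence read after 20 min at RT, 525/598 nm.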
Numbers without * were called inactive; ? = inconclusive; nt = no result given; [ ] = remark or other dose. Unless noted, calls come from the whole dose curve; as a rule, active = well fitted curve in the direction sought with a large enough effect; inconclusive = small, poorly fitted or top-dose-only effect, or another doubt; inactive = no such curve, though single readings can be large; an effect the other way counts as inactive or inconclusive. % is set by controls: 0 for no effect and ±100 for the full control effect; potency is the fitted concentration of half-maximal effect.

SMILES | LmPK inh | TbPYK inhibitor | RE007 growth inh | Sm TGR inh | FBPA Giardia inh
COc1cc2sc3ccc(-c4ccc(N(C)C)nc4)cc3c(=O)c2cc1OC | nt | 2% | -11% | nt | nt
CCn1c(O)c(N=NC(=O)CNC(=O)c2ccco2)c2ccccc21 | -3% | 4% | -10% | 1% | -4%
COc1ccc(C(=O)N/C(=C/c2cccnc2)C(=O)N2CCCCCC2)cc1OC | 0% | 0% | -7% | -2% | -4%
Cc1n[nH]c(C)c1Sc1ccccc1N=Cc1cc(Cl)cc([N+](=O)[O-])c1O | -6% | -3% | -7% | -8% | -15%
N/C(=N\OC(=O)c1ccc(F)cc1)c1cccc([N+](=O)[O-])c1 | -2% | 3% | -5% | -27% | -1%
COc1ccccc1CN(Cc1cc2cc(C)ccc2[nH]c1=O)Cc1nnnn1Cc1ccco1 | -1% | 1% | -10% | 40µM* | 9%
O=C1C=CC(=O)N1c1ccc(Sc2ccc([N+](=O)[O-])cc2)cc1 | ? | nt | nt | 3.2µM* | -8%
Cc1[nH]c(C(=O)O)c(C)c1C(=O)OC(C)C | 0% | 0% | 20% | ? | -6%
CC(=O)C(=Cc1ccc(O)cc1)C(C)=O | 0% | 2% | nt | 45µM* | -6%
CCN1C(=O)[C@H]2[C@@H](c3ccc(-c4ccc(OC)cc4)c(OC)c3)N[C@@](CC(C)C)(C(=O)OC)[C@H]2C1=O | nt | 0% | -10% | nt | nt
O=C(CN1C(=O)c2ccccc2S1(=O)=O)NCc1ccc(F)cc1 | -12% | 3% | -1% | -21% | nt
Cc1nc2c(cc1N)nc(C)n2Cc1ccccc1 | -1% | 2% | 2% | -16% | 7%
CC1=NN(c2ccccc2)C(=O)/C1=C/c1c(O)[nH]c(=S)[nH]c1=O | -2% | -27% | -3% | 8.9µM* | -17%
Cc1ccc(-n2c(Cl)c(Cl)nc(Cl)c2=O)cc1 | -2% | 4% | 10µM* | 0.79µM* | 1%
CO/N=C(/COc1ccc(F)cc1)c1ccc(OC)cc1 | 0% | -2% | 2% | 25µM* | 6%
O=S(=O)(c1c(F)cccc1F)N1CCN(Cc2c(O)ccc3ccccc23)CC1 | nt | 0% | -6% | 2.2µM* | nt
CCCc1[nH]nc2c1C(c1ccc(OCCN3CCOCC3)c(OC)c1)C(C#N)=C(N)O2 (configuration not stated) | -3% | -1% | -5% | 0% | -5%
CCOc1c(S(=O)(=O)N2CCCC2)ccc(Cl)c1Cl | -12% | -6% | -19% | 2% | 8%
Cc1ccc(N2C(=O)[C@@H]3[C@H](C2=O)[C@H]2C=CC=NN2[C@@H]3C(=O)Nc2ccc(Cl)cc2)cc1 | -4% | -21% | 16% | -35% | -19%
Cc1ccc2oc(C(=O)N(Cc3ccccc3)C3CCS(=O)(=O)C3)c(C)c2c1 (configuration not stated) | 1% | -5% | 4% | 6% | -1%
Cc1ccc(OCC(=O)N/N=C/c2cccnc2)cc1 | -7% | 2% | -11% | 4% | nt
Oc1ccccc1C1=Nc2nc3ccccc3n2C(c2ccccc2)C1 (configuration not stated) | -6% | 0% | ? | 10µM* | -9%
COc1cc(/C=N/c2oc(C)c(C)c2C#N)cc(Br)c1O | -9% | -3% | 14% | 11µM* | -17%
CC1(C)Cc2c(c(-c3ccccc3)nc3sc4c(=O)[nH]c(=S)[nH]c4c23)CO1 | -1% | -2% | -9% | -5% | 4%
COc1ccc(-c2nnsc2N2C(=O)c3ccccc3C2=O)cc1 | 1% | 6% | 16% | 15% | 12%
SMILES | LmPK inh | TbPYK inhibitor | RE007 growth inh | Sm TGR inh | FBPA Giardia inh
O=C(/C=C/c1c(F)cccc1Cl)c1ccc(O)cc1 | -11% | -9% | -25% | 40µM* | 5%
CCCCC(SCC(=O)Nc1ccccc1)C(=O)O (configuration not stated) | 1% | -12% | 20% | -4% | 2%
CCC(COC)Oc1cc(NCc2ccccc2)c2ncn(C(C)C)c2c1 (configuration not stated) | nt | -19% | -12% | 28µM* | nt
O=C(c1cccs1)N(Cc1cccnc1)c1nc2c(Cl)cccc2s1 | nt | -12%[15.4 µM] | nt | -2% | nt
COc1ccc(C2/C=C\CN(S(=O)(=O)c3ccc(C)cc3)[C@H](Cc3ccccc3)C(=O)N2Cc2ccc(F)cc2)cc1 (some centres not stated) | 3% | 2% | 1% | 28µM* | -5%
C=Cc1ccc(Cn2c(C(=O)O)c(CNCCc3ccco3)c3ccc(C)cc32)cc1 | nt | -3% | nt | 22µM* | nt
C=Cc1ccc(N=Cc2c(O)ccc3ccccc23)cc1 | 0% | 2% | -16% | 63µM* | 14µM*
COc1cc(/C=N/Nc2cccc(C)c2)cc(Br)c1O | 1% | -12% | 266% | 45µM* | -7%
Cc1cc(C)nc(SCNC(=O)c2ccccc2)n1 | 2% | -17% | 0% | ? | -19%
Oc1cccc(NC(=S)Nc2cccnc2)c1 | -2% | 7% | -11% | 50µM* | -10%
O=S(=O)(c1ccccc1F)N1CCN(Cc2cc3c(cc2O)OCO3)CC1 | nt | -2% | -22% | 0.71µM* | nt
O=C(Nc1c2c(nn1-c1ccccc1)CS(=O)(=O)C2)c1ccco1 | 2% | 8% | 4% | 0% | nt
O=C(Oc1oc(-c2ccco2)nc1C=Nc1ccccc1)c1ccoc1 | -4% | -27% | -18% | 1.4µM* | -9%
COc1ccc(C(=O)/C=C/C(=O)N(CC(=O)NC2CCCCC2)Cc2ccccc2)c(O)c1 | 4% | -13% | 2% | 1.4µM* | 6%
O=S(=O)(Nc1cccc(Cl)c1)c1ccc2oc(=S)[nH]c2c1 | 8% | ? | 18% | -4% | 20%
O=C(Cn1nc(Cc2cccnc2)c2ccccc2c1=O)Nc1cccnc1Cl | 7% | 3% | 3% | -22% | 2%
Cn1c(CNC(=O)c2ccc(Cl)cc2)nnc1SCC(=O)NC1CCCC1 | -5% | 5% | 4% | -2% | -3%
CCc1noc(C)c1C(=O)N1CCN(c2cccc(C)c2C)CC1 | nt | -3% | 91% | -3% | nt
COCCC(=O)Nc1ccc2c(c1)CN(C(=O)c1ccc(CSC)o1)CC2 | 3% | -10% | 57% | 45µM* | 16%
CCOC(=O)c1cnc2c(Cl)cccc2c1NCCN(C)C | -3% | 2% | 0% | 3% | 1%
CCc1nc2c(OCc3ccc(F)cc3)cccn2c1N(C)C(=O)CC(C)C | nt | 1% | 4%[18.4 µM] | nt | nt
CC(C)CCNC(=O)CCCN1C(=O)c2ccccc2Sc2ncccc21 | nt | 4% | nt | 3% | nt
O=C1NC2(CCCCCC2)C(=O)N1Cc1ccc([N+](=O)[O-])cc1 | 3% | 2% | 2% | -18% | 4%
CC(=O)NC1CC2CCCC(C1)N2C(=O)Nc1cccc(Cl)c1 (configuration not stated) | nt | 4% | 3% | nt | nt
